ABHD5-PLIN5 inh: blocks binding of human ABHD5 to perilipin-5. Split G. princeps luciferase complementation, luminescence, 4 h. AID 602281. 360,000 compounds, 0.78% hits. inhibition, % at 4 µM. Q00G26+Q8WTS1;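 active means inhibition above the mean inhibition across every tested compound plus 3 SD, cut at about 22% in these data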;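 further: 0% = DMSO only wells and the 100% control is not disclosed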
Rce1 inh: blocks yeast Ras-converting enzyme | AID 2563 | yeast membranes, quenched prenylated peptide cleavage fluorescence | 290,000 compounds, 0.27% hits | calls only | Q03530;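 active means fall in fluorescence gain of 50% or more versus controls, with final raw signal at or below 3038400; inconclusive means same 50% fall but final raw signal above 3038400; inactive means fall in fluorescence gain under 50%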;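 further: plate controls were neutral control wells for no effect and wells lacking membranes for full effect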
Target sequence (Q03530 whole entry, looked up): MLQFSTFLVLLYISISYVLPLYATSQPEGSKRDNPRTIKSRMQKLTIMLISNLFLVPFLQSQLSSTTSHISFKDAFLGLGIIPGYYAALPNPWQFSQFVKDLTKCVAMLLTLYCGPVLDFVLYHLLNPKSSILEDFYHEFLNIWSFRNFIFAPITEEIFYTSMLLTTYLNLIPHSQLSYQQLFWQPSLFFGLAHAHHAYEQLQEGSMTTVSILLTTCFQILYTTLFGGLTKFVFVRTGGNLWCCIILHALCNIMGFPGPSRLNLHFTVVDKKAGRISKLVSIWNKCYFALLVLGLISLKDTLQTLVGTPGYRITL
Platelet DG rel: modulates dense granule release in human platelets; inhibition, %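 (compounds screened at 7.5 µM in platelet-rich plasma)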; human platelet-rich plasma, SFLLRN dense granule ATP release, luminescence; AID 1663; 300,000 compounds, 0.22% hits;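 active means mean replicate score, as percent of positive control, at or above 50; inconclusive means mean below 50 but at least one replicate at or above 50; inactive means mean and every replicate below 50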
M18AAP inhibitor: PfM18AAP enzyme inhibition. recombinant PfM18AAP, H-Glu-NHMec fluorogenic cleavage. AID 1822. inhibition, % at 7.35 µM. 290,000 compounds, 1.2% hits;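 active means inhibition above the campaign mean inhibition over all tested compounds plus 3 SD, cut at about 28% in these data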;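 further: 0% = plate median of test compound wells and 100% = 2 mM ZnCl2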
Exocytosis inh: lytic granule exocytosis inhibition. TALL-104 LAMP-1 surface exposure, flow cytometry; cells stimulated with thapsigargin and PMA. inhibition, % at 10 µM. 360,000 compounds, 0.66% hits. AID 651702;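 active means inhibition above about 55%, limit read from the data; inconclusive means no clear call, values can overlap the other calls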
* = called active by the depositor; i = inactive; ? = inconclusive; . = not tested or not shown; + = active, no number. Most compounds without a hit are left out; they make up all but 2.6% or so of the library.

SMILES	ABHD5-PLIN5 inh	Rce1 inh	Platelet DG rel	M18AAP inhibitor	Exocytosis inh
C/C(=N/NC(=O)c1ccc(O)cc1)c1cccc([N+](=O)[O-])c1	-6	i	-1	-5	1
CC(=O)NC1=C(Nc2ccc(N(C)C)cc2)C(=O)c2ccccc2C1=O	-6	i	-9	29*	-2
CCOC(=O)c1nc2sc3c(c2c(=O)[nH]1)CCCC3	2	i	60*	5	-3
Cn1c2ccccc2c2nnc(NN)nc21	6	i	3	30*	3
Nc1nc(NCCCN2CCOCC2)nc(Nc2cccc(F)c2)c1[N+](=O)[O-]	-1	i	6	3	-6
C#CC[N+]1(CC#Cc2ccccc2)CCCC1	-2	i	1	-3	-2
N#CC(C(=S)Nc1ccccc1)c1nc2ccccc2[nH]1 (configuration not stated)	-14	i	-6	8	28
Cc1cc[n+](CC(=O)c2ccc3c(c2)OCCO3)cc1	-1	i	4	-4	5
CCC(CC)NC(=O)Nc1ccccc1C	1	.	1	-10	-2
O=C(CCSc1ccccn1)c1ccccc1	-10	i	9	55*	?
CC(=O)Nc1ccc(S(=O)(=O)NCC(=O)OCC(=O)NCCc2ccccc2)cc1	1	.	.	.	0
COc1ccc(CN2CC(C(=O)NCCCN3CCN(Cc4ccccc4)CC3)CC2=O)cc1 (configuration not stated)	2	i	-11	-4	2
COc1ccccc1-c1nnc2sc(-c3ccc(N(C)C)cc3)nn12	-3	+	-4	0	-7
C#CCOCCOCCOCCNc1nc(N2CCN(C(=O)CCCCCCCCCCNC(=O)[C@H](CCCCN)n3cc(C[C@@H](C)CC)nn3)CC2)nc(N2CCN(C(=O)CCCCCCCCCCNC(=O)[C@H](CCCCN)n3cc(C[C@@H](C)CC)nn3)CC2)n1	58*	i	3	.	-12
Cc1ccc2[nH]c(=O)c(CN(C)C(=O)c3ccccn3)cc2c1	1	i	-1	-5	1
COc1cc(CN2CCC(C(=O)N3CCC(C)CC3)CC2)cc(Br)c1O	-4	i	5	31*	-5
CCC(C)NC(=O)c1c(N)n(/N=C/c2cccnc2)c2nc3ccccc3nc12 (configuration not stated)	8	i	-6	9	17
Cc1cccc2c(N)c3c(nc12)N(C)CC3	5	?	3	31*	-12
O=C(OCC(=O)N(CCc1ccccc1)Cc1ccccc1)c1ccc(F)c(S(=O)(=O)N2CCOCC2)c1	0	.	.	.	-8
COc1cc(C(=O)OCC(=O)Nc2c(C)n(C)n(-c3ccccc3)c2=O)c([N+](=O)[O-])cc1OC	0	.	.	.	2
S=C(Nc1cccc(Cl)c1)N(CCCN1CCCC1)Cc1cccn1Cc1ccc(Cl)cc1	17	i	-5	1	85*
Cc1[nH]n(-c2ccccc2)c(=O)c1C(C[N+](=O)[O-])c1ccc(F)cc1 (configuration not stated)	-26	i	-10	30*	-1
Clc1ccc(CNc2ccc(CNc3ncn[nH]3)cc2)cc1	-7	i	1	37*	-5
CSc1ccc(S(=O)(=O)NCc2ccc(Cl)cc2Cl)cc1	-5	i	1	6	100*
CC(/C=N/n1c(-c2ccc(C)cc2)n[nH]c1=S)=C\c1ccco1	3	i	0	14	-3
SMILES	ABHD5-PLIN5 inh	Rce1 inh	Platelet DG rel	M18AAP inhibitor	Exocytosis inh
CN(Cc1ccccn1)C(=O)c1cc(COc2ccc(F)cc2Cl)on1	6	.	.	.	18
CC(OC(=O)c1ccccn1)C(=O)Nc1nc(-c2ccc(F)c(F)c2)cs1 (configuration not stated)	5	.	.	.	-2
COC(=O)C1CCN(c2ccc([N+](=O)[O-])cc2)CC1	6	i	4	4	-2
O=C(O)c1ncc(Cl)c(Cl)c1Cl	2	i	-4	-5	-7
Cc1ccsc1/C=N/NC(=O)CN1CCN(S(=O)(=O)c2ccc(Br)cc2)CC1	2	i	-4	-6	7
CCOC(=O)c1c2c(n(C)c1C)C(=O)C(=O)c1ccc(Br)cc1-2	-19	i	0	-1	2
COc1ccc(NC(=O)C(c2ccc(C(F)(F)F)cc2)n2c(=O)c(-c3ccco3)nc3ccccc32)cc1 (configuration not stated)	12	.	.	.	-2
Cc1cccc(N(CC(O)CN2CCOCC2)S(=O)(=O)c2ccccc2)c1 (configuration not stated)	-3	i	-7	-5	4
COc1ccc(-c2cc(C(F)(F)F)nc(SCC(=O)NCc3ccco3)n2)cc1OC	7	i	10	13	-2
Cc1ccc2c(c1)N=C(c1ccc(Cl)cc1)CO2	-2	i	4	29*	-6
CCOc1ccc(CCN2C(=S)N([C@@H](Cc3ccc(O)cc3)CN3CCC[C@@H]3CN3C(=S)NC[C@@H]3CC(C)C)C[C@@H]2Cc2ccc(O)cc2)cc1	34*	.	.	.	55
CC1=C(C(=O)OCCOC(C)C)C(c2cc3c(cc2Br)OCO3)C2=C(CCCC2=O)N1 (configuration not stated)	-4	i	0	4	100*
CC1(C)CC[C@]2(C(=O)O[C@@H]3O[C@H](CO)[C@@H](O)[C@H](O)[C@H]3O)CC[C@]3(C)C(=CCC4[C@@]5(C)CC[C@H](O[C@@H]6O[C@H](C(=O)O)[C@@H](O[C@H]7OC[C@@H](O)[C@@H](O)[C@@H]7O)[C@H](O)[C@H]6O)C(C)(C)C5CC[C@]43C)[C@@H]2C1 (some centres not stated)	7	.	.	.	56*
O=C(Nc1ccc(-c2nc3ccccc3o2)cc1)C1CCCO1 (configuration not stated)	6	i	56*	-3	0
CCOc1ccc(/C=N/NC(=O)c2ccoc2C)cc1OC	2	.	50*	4	7
Cc1ccccc1C(=O)NC(=S)Nc1ccc(Cc2ccncc2)cc1	-1	i	-18	-5	2
CCCc1[nH]n(-c2ccc([N+](=O)[O-])cc2)c(=O)c1C=NCCc1c[nH]c2ccccc12	5	i	6	2	90*
NS(=O)(=O)c1ccc(CNC(=O)c2ccc3ccccc3n2)cc1	-2	i	-19	-8	-5
CC[n+]1c(/C=C/Nc2ccccc2)sc2ccccc21	3	i	.	30*	-3
COc1ccc(N/C=C2\CCc3ccccc3C2=O)cc1	-13	i	47	37*	48
COc1ccccc1-c1cc(C(=O)O)c2c(=O)n(C)c(=O)n(Cc3ccccc3)c2n1	0	+	-1	1	-10
O=C1CSC(=S)N1/N=C/c1ccc(O)c(O)c1O	2	i	-1	68*	2
